# Rows were chosen to be rich in hits. Some 2.6% of all compounds tested hit in one or more screens of this group.
# PME-1 Maybridge = inhibitors of human PME-1 in Maybridge library; recombinant PME-1, FP-Rh probe fluorescence polarization; Protein phosphatase methylesterase 1 (Homo sapiens), Q9Y570; inhibition, % at 9 µM; hit rate 0.5% among 16,000; AID 2291, 2010; in the data active = inhibition above about 30%
# NOTCH ag = agonists of NOTCH signaling. NOTCH signaling luciferase reporter cells, luminescence. activation, % at 2.5 µM. hit rate 0.4% among 15,000. AID 434982, 2010; in the data active = activation above about 2.2%
# KOR antag MB = antagonists of human kappa opioid receptor OPRK1, Maybridge library. Kappa-type opioid receptor (Homo sapiens), P41145. OPRK1 cells, antagonist mode, fluorescence readout. inhibition, % at 9 µM. hit rate 0.4% among 16,000. AID 652031, 2013; in the data active = inhibition above about 50%
# S1P1 agonist = activates the human S1P1 receptor; Sphingosine 1-phosphate receptor 1 (Homo sapiens), P21453; S1P1 agonist cell-based reporter assay; activation, % at 4.5 µM; hit rate 1.5% among 16,000; AID 1044, 2008; in the data active = activation above about 80%
# TLR4 MyD88 blk = inhibitors of human TLR4-MyD88 binding; Toll-like receptor 4 (Homo sapiens), O00206; inhibition, % at 10 µM; hit rate 0.06% among 16,000; AID 811, 2007; Cell-based TLR4-MyD88 binding inhibition assay; in the data active = inhibition above about 45%
# Target sequence (O00206 whole entry, looked up): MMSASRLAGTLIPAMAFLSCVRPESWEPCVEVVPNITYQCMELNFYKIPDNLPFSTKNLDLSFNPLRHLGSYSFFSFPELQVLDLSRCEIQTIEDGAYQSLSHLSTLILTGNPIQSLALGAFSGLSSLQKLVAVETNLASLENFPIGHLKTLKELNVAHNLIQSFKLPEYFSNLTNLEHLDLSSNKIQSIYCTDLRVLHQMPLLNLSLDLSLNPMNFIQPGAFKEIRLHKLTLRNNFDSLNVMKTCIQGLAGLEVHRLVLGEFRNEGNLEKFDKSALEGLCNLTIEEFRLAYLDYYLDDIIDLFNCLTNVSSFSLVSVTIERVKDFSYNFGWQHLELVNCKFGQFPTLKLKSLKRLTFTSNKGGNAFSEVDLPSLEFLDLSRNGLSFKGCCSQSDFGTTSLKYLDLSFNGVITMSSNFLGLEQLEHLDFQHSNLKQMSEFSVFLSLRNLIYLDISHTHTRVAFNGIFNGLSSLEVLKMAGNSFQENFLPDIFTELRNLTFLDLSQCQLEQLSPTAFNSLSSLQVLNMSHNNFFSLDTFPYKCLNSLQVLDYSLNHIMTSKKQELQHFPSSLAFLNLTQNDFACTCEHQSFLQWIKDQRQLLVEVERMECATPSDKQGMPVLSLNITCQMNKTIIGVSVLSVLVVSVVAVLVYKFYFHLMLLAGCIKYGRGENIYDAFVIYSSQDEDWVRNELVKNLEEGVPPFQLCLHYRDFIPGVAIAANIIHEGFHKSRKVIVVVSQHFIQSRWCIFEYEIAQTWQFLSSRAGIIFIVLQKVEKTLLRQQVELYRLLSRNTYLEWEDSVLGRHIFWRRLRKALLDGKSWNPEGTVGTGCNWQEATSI
# * = called active by the depositor; . = no result given.
SMILES,PME-1 Maybridge,NOTCH ag,KOR antag MB,S1P1 agonist,TLR4 MyD88 blk
O=C(N/N=C/c1cc(Cl)cc(Cl)c1O)C(=O)Nc1ccc(Cl)c(Cl)c1,-82.0,4.1*,3.9,13.7,1.6
O=C(c1cccs1)N1CCN(Cc2c(F)cccc2Cl)CC1,1.2,-0.1,2.8,-7.5,8.4
Cc1cc(/C(N)=N/OC(=O)c2ccno2)no1,12.5,-0.4,11.7,6.0,11.5
O=C(Oc1cccc(F)c1F)c1ccc2nonc2c1,-1.1,-0.2,2.3,-13.5,-11.1
O=C(CO/N=C/c1ccc(Cl)cc1Cl)NNC(=S)Nc1cc(Cl)ccc1Cl,7.9,0.5,9.0,85.8*,0.1
O=C(c1cnn(-c2ccc(Cl)cc2)c1C(F)(F)F)N1CCN(c2ncnc3ccsc23)CC1,0.0,-2.3,80.5*,97.3*,5.9
NC(=O)c1cccc(CC(=O)c2ccc(Cl)cc2)c1,0.8,1.0,-2.4,10.3,-8.5
N#C/C(=C\c1cccs1)C(=O)N1CCOCC1,-0.8,.,12.4,99.5*,3.6
CC(=O)C1C(=O)C=C(/C=C/c2ccccc2)CC1c1ccccc1 (stereo not given),0.3,-0.1,18.9,99.4*,-5.2
C/C(=N\Nc1ccccc1)c1csc(-c2ccc(OCC(F)(F)F)nc2)n1,9.1,0.2,-1.3,38.8,-3.1

# Source: PubChem BioAssay (The Scripps Research Institute Molecular Screening Center)
